The source made the active and inactive calls.
Key:
[1] = small molecules captured by biotinylated probe aFSTL3 – biochemical, small-molecule microarray, fluorescence 635/667, stem cell growth factor project, primary screen (AID 1064); details: higher = more signal;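 further: measures binding of the biotinylated anti-FSTL3 antibody to printed compounds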
[2] = binders from COS7 lysate, DM2A8 probe, primary screen, torsin A project, cell lysate, small-molecule microarray, fluorescence 635/667 (AID 1065); details: higher = more signal, COS7 lysate expressing mutant human TOR1A
[3] = small molecules captured by biotinylated probe aFGF2 – biochemical, small-molecule microarray, fluorescence 635/667, stem cell growth factor project, primary screen (AID 1067); details: higher = more signal;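 further: measures binding of biotinylated aFGF2 protein to printed compounds on slides; z-score merges feature fluorescence and signal-to-noise across triplicate slides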
[4] = small molecules captured by biotinylated probe aFGF10 – biochemical, small-molecule microarray, fluorescence 635/667, stem cell growth factor project, primary screen (AID 1071); details: higher = more signal;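 further: score merges 667 nm spot intensity and signal to noise from triplicate slides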
[5] = biological target: Neurogenic locus notch homolog protein 2 (Homo sapiens) (UniProt Q04721); experiment: small molecules binding Notch2 protein – biochemical, small-molecule microarray, 635 nm fluorescence, stem cell growth factors, primary screen (AID 1073); details: higher = more signal
[6] = biological target: Pro-neuregulin-1, membrane-bound isoform (Homo sapiens) (UniProt Q02297); experiment: small molecules binding neuregulin-1 protein – biochemical, small-molecule microarray, fluorescence 635/667, psychiatric disease protein project, primary screen (AID 1075); details: NRG1 binding, 635 nm fluorescence, higher = more signal;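 further: score combines 667 nm spot fluorescence with signal to noise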
Pro-neuregulin-1, membrane-bound isoform (Homo sapiens), sequence (Q02297 whole entry, looked up, the tested form may be a part, canonical isoform): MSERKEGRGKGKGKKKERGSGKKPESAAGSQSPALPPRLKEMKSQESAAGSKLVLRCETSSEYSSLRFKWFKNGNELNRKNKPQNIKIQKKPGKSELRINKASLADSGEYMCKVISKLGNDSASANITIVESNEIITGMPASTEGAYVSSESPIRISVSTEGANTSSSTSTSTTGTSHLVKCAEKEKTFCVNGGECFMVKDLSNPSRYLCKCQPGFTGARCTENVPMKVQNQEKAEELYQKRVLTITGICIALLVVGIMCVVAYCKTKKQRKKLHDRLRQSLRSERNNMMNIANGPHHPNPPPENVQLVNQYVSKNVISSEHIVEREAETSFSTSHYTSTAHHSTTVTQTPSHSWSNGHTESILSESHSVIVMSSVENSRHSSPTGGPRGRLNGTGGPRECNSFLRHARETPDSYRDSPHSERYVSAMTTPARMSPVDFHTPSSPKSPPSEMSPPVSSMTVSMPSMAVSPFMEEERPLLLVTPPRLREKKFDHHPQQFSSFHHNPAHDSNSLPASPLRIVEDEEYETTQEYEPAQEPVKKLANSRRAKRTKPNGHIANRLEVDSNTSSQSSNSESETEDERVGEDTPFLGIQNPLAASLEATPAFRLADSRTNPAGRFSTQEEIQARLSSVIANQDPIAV

[7] = tested on: Neuregulin-1 EGF-like domain; experiment: small molecules binding NRG1 EGF domain – biochemical, small-molecule microarray, 635 nm fluorescence, primary screen (AID 1081); details: higher = more signal;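 further: binding of the protein to compounds printed on small-molecule microarray slides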
[8] = FRG1 expression reporter modulators in myotubes – cell-based, C2C12 myotubes, firefly/Renilla luciferase, luminescence, FRG1 inhibition for FSHD, primary screen (AID 1084); details: FRG1 promoter luciferase, higher = more signal, called active from +8 up or from −8 down
[9] = small molecules captured by biotinylated probe aFST – biochemical, small-molecule microarray, fluorescence 635/667, stem cell growth factor project, primary screen (AID 1086); details: higher = more signal;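 further: score merges 667 nm fluorescence with signal-to-noise of each printed compound spot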
[10] = binders of probe aHhip on microarray, primary screen, stem cell growth factor project, biochemical, small-molecule microarray, fluorescence 635/667 (AID 1087); details: higher = more signal;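 further: score merges spot fluorescence at 667nm with spot signal to noise ratio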
[11] = tested on: PRMT1 (protein arginine N-methyltransferase 1); experiment: small molecules binding arginine methyltransferase PRMT1 – biochemical, small-molecule microarray, 635 nm fluorescence, primary screen (AID 1088); details: higher = more signal;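 further: binding of Prmt1 protein to compounds spotted on small-molecule microarray slides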
[12] = growth effects on S. cerevisiae YJM789 – YJM789 clinical isolate, OD600, 24 h, basal, primary screen (AID 1089); details: higher = more signal, called active from +8 up or from −8 down;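 further: growth of clinical yeast isolate S. cerevisiae YJM 789 seeded 1000 cells per well; test concentration not given here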
[13] = S. pombe growth modifiers, basal conditions – strain 972, OD600, 24 h, no modulator, primary screen (AID 1090);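 further: basal condition with compound alone and no growth modifier present; test concentration not given here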; details: S. pombe 972 growth, higher = more signal, called active from +8 up or from −8 down
[14] = budding yeast growth modifiers under rapamycin – strain BY4716, OD600, 96 h, primary screen (AID 1091); further: test concentration not given here; details: S. cerevisiae BY4716 + rapamycin, higher = more signal, called active from +8 up or from −8 down
[15] = biological target: Torsin-1A-interacting protein 2 (Homo sapiens) (UniProt Q8NFQ8); experiment: small molecules binding lysate-expressed LULL1 – cell lysate, human LULL1 lysate, 635/667 nm fluorescence, primary screen (AID 1092); details: small-molecule microarray, hLULL1 lysate binding, 635 nm fluorescence; higher = more signal;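 further: probe is lysate of COS7 cells overexpressing human LULL1; score merges per-feature 667 nm fluorescence with signal-to-noise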
Torsin-1A-interacting protein 2 (Homo sapiens), sequence (Q8NFQ8 whole entry, looked up): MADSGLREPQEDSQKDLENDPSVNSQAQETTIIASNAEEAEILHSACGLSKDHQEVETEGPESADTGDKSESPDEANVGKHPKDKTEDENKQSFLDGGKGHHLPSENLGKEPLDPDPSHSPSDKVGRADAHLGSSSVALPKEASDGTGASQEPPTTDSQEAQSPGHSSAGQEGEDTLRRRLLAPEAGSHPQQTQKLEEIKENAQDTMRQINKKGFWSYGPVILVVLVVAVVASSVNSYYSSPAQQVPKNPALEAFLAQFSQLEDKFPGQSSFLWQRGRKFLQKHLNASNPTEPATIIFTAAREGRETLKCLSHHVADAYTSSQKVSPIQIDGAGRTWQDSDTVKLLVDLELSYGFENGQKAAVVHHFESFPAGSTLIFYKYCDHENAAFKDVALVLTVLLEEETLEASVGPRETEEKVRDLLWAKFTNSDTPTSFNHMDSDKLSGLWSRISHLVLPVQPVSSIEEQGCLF

[16] = optical density change of DRC41 E. coli – strain DRC41, OD650, 24 h, E. coli filamentation project, primary screen (AID 1093);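 further: MC1000 strain lacking acrAB efflux and sulA so SOS filamentation is blocked; test concentration not given here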; details: E. coli DRC41 growth, higher = more signal, called active from +8 up or from −8 down
[17] = probe aLefty2 binding to arrayed compounds – biochemical, biotinylated probe, 635/667 nm fluorescence, primary screen (AID 1094); details: small-molecule microarray, higher = more signal;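 further: score merges spot fluorescence near 667 nm with spot signal-to-noise ratio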
[18] = tested on: Noggin (protein binding on small-molecule microarray); experiment: small molecules binding Noggin protein – biochemical, 635/667 nm fluorescence, primary screen (AID 1095); details: 635 nm fluorescence, higher = more signal;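 further: score merges 667 nm feature fluorescence with signal to noise over triplicate slides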
[19] = biological target: Neurogenic locus notch homolog protein 3 (Homo sapiens) (UniProt Q9UM47); experiment: small molecules binding NOTCH3 protein – biochemical, 635/667 nm fluorescence, primary screen (AID 1096); details: small-molecule microarray, 635 nm fluorescence, higher = more signal
Neurogenic locus notch homolog protein 3 (Homo sapiens), sequence (Q9UM47 whole entry, looked up): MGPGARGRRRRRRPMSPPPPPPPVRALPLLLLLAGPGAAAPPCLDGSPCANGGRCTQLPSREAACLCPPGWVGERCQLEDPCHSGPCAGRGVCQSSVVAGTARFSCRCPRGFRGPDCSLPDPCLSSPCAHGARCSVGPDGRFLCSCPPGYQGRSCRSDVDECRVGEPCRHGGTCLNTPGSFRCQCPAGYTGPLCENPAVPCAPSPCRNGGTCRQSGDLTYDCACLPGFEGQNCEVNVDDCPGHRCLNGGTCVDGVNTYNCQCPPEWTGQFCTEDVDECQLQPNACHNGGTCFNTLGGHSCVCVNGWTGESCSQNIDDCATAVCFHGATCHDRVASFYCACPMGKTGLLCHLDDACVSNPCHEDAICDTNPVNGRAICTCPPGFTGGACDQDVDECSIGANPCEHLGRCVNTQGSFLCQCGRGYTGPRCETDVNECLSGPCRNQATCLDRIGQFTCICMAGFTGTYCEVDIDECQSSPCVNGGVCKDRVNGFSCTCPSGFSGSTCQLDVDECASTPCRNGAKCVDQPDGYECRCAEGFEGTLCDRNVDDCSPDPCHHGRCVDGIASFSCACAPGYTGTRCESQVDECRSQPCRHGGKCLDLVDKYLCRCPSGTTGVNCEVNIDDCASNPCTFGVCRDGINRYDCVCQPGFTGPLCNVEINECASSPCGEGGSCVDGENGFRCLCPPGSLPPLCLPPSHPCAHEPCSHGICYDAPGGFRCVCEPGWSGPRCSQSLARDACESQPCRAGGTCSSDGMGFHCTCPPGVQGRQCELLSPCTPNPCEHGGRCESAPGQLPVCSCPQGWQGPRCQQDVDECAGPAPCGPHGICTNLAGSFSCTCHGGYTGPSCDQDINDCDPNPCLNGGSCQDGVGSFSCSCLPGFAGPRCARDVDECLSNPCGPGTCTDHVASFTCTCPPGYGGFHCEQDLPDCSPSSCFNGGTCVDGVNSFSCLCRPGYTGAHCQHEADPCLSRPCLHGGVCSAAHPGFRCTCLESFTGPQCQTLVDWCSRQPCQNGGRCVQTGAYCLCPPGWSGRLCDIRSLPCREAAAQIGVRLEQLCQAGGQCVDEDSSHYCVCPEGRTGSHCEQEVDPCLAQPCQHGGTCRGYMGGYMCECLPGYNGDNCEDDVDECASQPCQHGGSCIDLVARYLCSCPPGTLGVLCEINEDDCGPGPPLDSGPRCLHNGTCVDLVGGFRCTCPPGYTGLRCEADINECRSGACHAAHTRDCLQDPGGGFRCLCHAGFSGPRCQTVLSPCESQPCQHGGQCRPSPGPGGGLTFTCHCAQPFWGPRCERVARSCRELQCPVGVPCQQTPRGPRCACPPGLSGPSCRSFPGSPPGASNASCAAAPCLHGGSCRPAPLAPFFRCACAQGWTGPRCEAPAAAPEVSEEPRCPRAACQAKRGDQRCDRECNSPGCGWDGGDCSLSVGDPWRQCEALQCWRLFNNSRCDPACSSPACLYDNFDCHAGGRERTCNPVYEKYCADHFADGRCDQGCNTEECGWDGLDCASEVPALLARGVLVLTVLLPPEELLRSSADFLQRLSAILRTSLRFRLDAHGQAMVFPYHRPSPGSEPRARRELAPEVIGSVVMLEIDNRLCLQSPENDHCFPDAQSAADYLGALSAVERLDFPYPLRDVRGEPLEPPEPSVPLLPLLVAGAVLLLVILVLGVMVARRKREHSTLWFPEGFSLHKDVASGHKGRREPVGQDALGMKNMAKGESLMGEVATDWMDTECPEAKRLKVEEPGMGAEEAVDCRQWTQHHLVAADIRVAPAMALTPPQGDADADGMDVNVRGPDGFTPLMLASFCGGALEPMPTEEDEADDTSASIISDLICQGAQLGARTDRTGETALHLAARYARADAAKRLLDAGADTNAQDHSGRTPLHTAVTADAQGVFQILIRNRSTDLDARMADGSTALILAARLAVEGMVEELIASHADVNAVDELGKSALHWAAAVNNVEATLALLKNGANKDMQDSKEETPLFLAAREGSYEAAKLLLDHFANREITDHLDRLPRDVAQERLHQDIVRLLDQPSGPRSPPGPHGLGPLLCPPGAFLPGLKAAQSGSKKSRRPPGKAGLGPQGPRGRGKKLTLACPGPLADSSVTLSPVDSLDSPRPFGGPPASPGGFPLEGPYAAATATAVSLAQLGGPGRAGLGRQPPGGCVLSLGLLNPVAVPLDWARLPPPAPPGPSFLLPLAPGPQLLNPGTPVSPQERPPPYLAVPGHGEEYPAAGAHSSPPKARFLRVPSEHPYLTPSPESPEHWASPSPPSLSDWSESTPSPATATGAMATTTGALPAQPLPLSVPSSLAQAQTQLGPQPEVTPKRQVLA

[20] = probe aEGFR binding to arrayed compounds – biochemical, biotinylated probe, 635/667 nm fluorescence, primary screen (AID 1097); details: small-molecule microarray, higher = more signal;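 further: probe is a biotinylated anti-EGFR antibody binding compounds printed on slides; score combines fluorescence near 667 nm and signal to noise of each spot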

Compound | composite z-score [1] | composite z-score [2] | composite z-score [3] | composite z-score [4] | composite z-score [5] | composite z-score [6] | composite z-score [7] | z-score [8] | composite z-score [9] | composite z-score [10] | composite z-score [11] | z-score [12] | z-score [13] | z-score [14] | composite z-score [15] | z-score [16] | composite z-score [17] | composite z-score [18] | composite z-score [19] | composite z-score [20]
C[N+](C)(C)CCCC[C@@H]1NC(=O)[C@H]2C[C@@H](C(=O)NCCCCCN)[C@@H](c3cccc(OCCO)c3)N2C1=O | 0.89 | 0.419 | -0.0164 | 0.372 | 0.529 | 2.07 | 0.739 | -0.309 (inactive) | 1.69 | 0.242 | 0.665 | -0.706 (inactive) | -2.62 (inactive) | -0.207 (inactive) | 2.7 | 2.4 (inactive) | 0.739 | 0.387 | 0.526 | 0.162
COc1ccc([Si](C)(C)[C@H]2[C@H](CC(=O)N3Cc4ccccc4C[C@H]3CO)O[C@@]3(C(=O)N(Cc4cccc(N5C(=O)COc6ccccc65)c4)c4ccccc43)[C@@H]2C)cc1 | -0.187 | 0.572 | -0.12 | 0.429 | 0.659 | 0.838 | 1.08 | -3.08 (inactive) | 0.203 | 0.0873 | 1.47 | -0.41 (inactive) | 0.349 (inactive) | 2.29 (inactive) | 1.89 | 1.86 (inactive) | -0.116 | 1.56 | 1.11 | -0.0192
C=CC[C@@H](OC(=O)Nc1ccc(SC)cc1)c1ccc(OCCO)cc1 | 1.15 | -0.325 | -0.175 | -0.932 | -1.77 | 0.767 | 0.801 | 4.02 (inactive) | -0.464 | -0.251 | -0.306 | -0.0227 (inactive) | -3.88 (inactive) | 0.0294 (inactive) | 2.42 | 1.4 (inactive) | 0.214 | -1.07 | -0.525 | -0.204
COc1ccc([Si](C)(C)[C@H]2[C@H](CC(=O)N(CCO)Cc3ccccc3)O[C@@]3(C(=O)N(Cc4ccc(N5CCOC5=O)cc4)c4ccccc43)[C@@H]2C)cc1 | 0.0147 | 0.285 | -0.105 | 0.202 | 0.135 | 0.869 | 1.01 | -2.95 (inactive) | -0.158 | -0.0618 | 0.92 | 0.473 (inactive) | 0.273 (inactive) | 3.26 (inactive) | 1.98 | 1.46 (inactive) | -0.0595 | 0.821 | 0.361 | -0.146
CC(CO)N1C(=O)[C@@H]2C3C(=O)OCCC/C=C\[C@H]3OC23C=CCN(Cc2ccccc2)C(=O)[C@@H]13 (stereo not given in full) | 0.418 | -0.338 | -0.143 | -0.486 | -0.847 | -0.512 | 0.18 | 0.227 (inactive) | -0.0745 | -0.0239 | 0.432 | -0.537 (inactive) | -2.16 (inactive) | -0.875 (inactive) | -0.0166 | 2.31 (inactive) | -0.16 | -0.545 | -0.505 | -0.186
